Source: PubChem BioAssay
Sampled rows, rich in hits. Any-hit rate of the full collection: about 5.4%.
p53 reactivation = mutant p53 re-activation in reporter cells | 320,000 tested, 0.063% active | H1299 p53-A138V BP100-luciferase reporter, luminescence, 24 h | Potency, µM (titrated, usually from 92.2 µM), hits mostly activators | AID 504706; also: nearly all actives have a fitted effect of over 45% in size
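H1299 (p53-null), stable ts p53-A138V + BP100-Luc; 1000 cells/well, Opti-MEM/10% FBS; cpd 4 pt, 1:5; 24 h, 37 deg C, 5% CO2; detection reagent 10 min RT; luminescence.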
RORgamma inh = ROR gamma (mouse) transcription inhibition | 310,000 tested, 5.4% active | Drosophila S2 Gal4-RORgamma UAS-luciferase reporter, 20 h | Potency, µM (highest dose often 53.6 µM), actives largely listed as inhibitors | P51450; also: nearly all actives have a fitted effect of over 60% in size
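Compounds are pin-transferred onto Drosophila Schneider cells expressing a copper-inducible Gal4–ROR gamma transactivation domain fusion. After 1 hr, copper sulfate is added to 700 uM final; luciferase is read 20 hr later.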
VP16 counter = Gal4-VP16 reporter inhibition counter-screen; AID 2546; Drosophila S2 Gal4-VP16 UAS-luciferase, luminescence, 20 h; Potency, µM (top dose mostly 53.6 µM), usual class: inhibitors; 310,000 tested, 3.5% active;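 also: Gal4-VP16 expression switched on by copper sulfate through the metallothionein promoter; nearly all actives have a fitted effect of over 50% in size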
CtBP-E1A blk = CtBP/E1A binding inhibition; AlphaScreen GST-E1A/His-CtBP binding, 1536-well; stronger effect = lower value; activity change, % (test concentration not listed); 340,000 tested, 0.49% active; in the data active = activity change below about -65%; inconclusive = mostly about -30% to -63%
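Protein mix (5X: 125 nM each GST-E1A, His-CtBP) was incubated with pinned compound 2 h at 37 deg C in dark, in 50 mM Tris pH 8.0 buffer with 300 mM NaCl. Glutathione donor and nickel acceptor beads followed; AlphaScreen signal read after 1 h.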
Six1-Eya2 inh = blocks human Six1 binding to Eya2; Q15475+O00167; AlphaScreen GST-Six1/His-Eya2 binding, biochemical; stronger effect = lower value; activity change, % (no concentration beside the values); 360,000 tested, 0.56% active; in the data active = activity change below about -65%; inconclusive = mostly about -30% to -63%
Target sequence (O00167 whole entry, looked up): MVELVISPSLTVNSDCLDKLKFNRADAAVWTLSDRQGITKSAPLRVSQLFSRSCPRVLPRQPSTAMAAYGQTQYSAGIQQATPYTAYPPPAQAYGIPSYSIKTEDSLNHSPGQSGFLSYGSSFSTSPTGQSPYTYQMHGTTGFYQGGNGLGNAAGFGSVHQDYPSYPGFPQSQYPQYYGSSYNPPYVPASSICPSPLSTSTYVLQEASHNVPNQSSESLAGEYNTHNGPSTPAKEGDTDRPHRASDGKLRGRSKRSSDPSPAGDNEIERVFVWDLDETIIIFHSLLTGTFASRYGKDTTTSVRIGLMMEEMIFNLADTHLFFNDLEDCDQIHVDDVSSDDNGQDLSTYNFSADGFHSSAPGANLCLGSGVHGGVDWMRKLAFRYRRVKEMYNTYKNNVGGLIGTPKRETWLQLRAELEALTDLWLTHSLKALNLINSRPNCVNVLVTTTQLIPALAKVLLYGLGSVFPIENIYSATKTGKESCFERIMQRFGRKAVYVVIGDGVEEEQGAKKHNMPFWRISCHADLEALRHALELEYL
Target sequence (Q15475 whole entry, looked up): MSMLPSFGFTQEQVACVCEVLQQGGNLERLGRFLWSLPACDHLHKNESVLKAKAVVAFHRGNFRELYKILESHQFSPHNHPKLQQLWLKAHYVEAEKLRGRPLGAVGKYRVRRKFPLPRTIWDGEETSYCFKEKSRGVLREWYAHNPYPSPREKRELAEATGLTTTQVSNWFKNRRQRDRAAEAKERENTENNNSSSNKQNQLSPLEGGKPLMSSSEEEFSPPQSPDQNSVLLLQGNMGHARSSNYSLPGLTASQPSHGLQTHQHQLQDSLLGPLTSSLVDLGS
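Six1/Eya2 binding was read as AlphaScreen signal after compounds were pinned into GST-Six1 plus His-tagged Eya2 (5X stock 250/500 nM) in pH 8.0 Tris/NaCl/TCEP buffer, beads added, then incubated 1 h, 37 C, dark.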
Each line names hits and unclear results; the compound was inactive in the other large screens; ! = not confirmed by another sample. Unless noted, calls follow the shape of the dose curve; as a rule, active = well fitted curve in the direction sought with a large enough effect; inconclusive = small, poorly fitted or top-dose-only effect, or another doubt; inactive = no such curve, though single readings can be large; an effect the other way counts as inactive or inconclusive.

Nc1nc(-c2ccccc2)c(-c2ccccc2)n1N	RORgamma inh 0.4µM, VP16 counter 1.4µM
CC(C)=C1C2CCC1C1C(=O)N(c3nc(-c4ccc(C(C)C)cc4)c(C)s3)C(=O)C21 (stereo not drawn)	VP16 counter inconclusive
CCCCNC(=S)Nc1ccccc1F	RORgamma inh 11µM, VP16 counter inconclusive
O=C(N/N=C/C=C/c1ccc([N+](=O)[O-])cc1)C1COc2ccccc2O1 (stereo not drawn)	p53 reactivation inconclusive, RORgamma inh 10µM, VP16 counter 11µM
O=C(O)Cc1ccc2sc(-c3ccccc3)nc2c1	p53 reactivation inconclusive
CCN1C(=O)[C@H]2[C@H]3CN=C(SC)N3[C@@](Cc3ccccc3)(C(=O)OC)[C@H]2C1=O	none (no result: RORgamma inh, VP16 counter)
COc1ccc(/C=N/NC(N)=S)cc1	RORgamma inh 11.2µM, VP16 counter inconclusive
CCc1c(-c2n[nH]c(=S)n2Cc2ccccc2)csc1C	RORgamma inh 2.2µM, VP16 counter 7.9µM
N=c1c2c(-c3ccccc3)c(-c3ccccc3)n(Cc3ccco3)c2ncn1CCCO	RORgamma inh 3.2µM, VP16 counter 3.2µM
N#Cc1c(F)cccc1NCc1cccnc1	none
Cc1ccc(S(=O)(=O)ON2C(=O)c3cccc4cccc(c34)C2=O)cc1	RORgamma inh inconclusive, Six1-Eya2 inh inconclusive (no result: CtBP-E1A blk)
O=C1C(=Cc2ccco2)CCC1=Cc1ccco1	Six1-Eya2 inh -83 (no result: p53 reactivation, RORgamma inh, VP16 counter)
CCC(=O)NC(=S)Nc1ccc(-c2nc3ccccc3s2)cc1	p53 reactivation inconclusive, RORgamma inh 1.58µM, VP16 counter inconclusive
CCSc1nc2ccccc2n1CC(N)=O	none
Fc1cccc(NC(=S)Nc2ccc(Br)cc2)c1	RORgamma inh inconclusive, VP16 counter inconclusive
C[C@H](CO)N1C[C@H](C)[C@@H](CN(C)S(=O)(=O)c2cccs2)Oc2c(NS(=O)(=O)c3ccccc3)cccc2C1=O	none (no result: RORgamma inh, VP16 counter)
C=CCNC(=S)N/N=C(\C)c1cccc(NC(C)=O)c1	RORgamma inh 3.5µM, VP16 counter inconclusive (no result: CtBP-E1A blk)
Cc1cccc(C2N(c3nccs3)C(=O)C3CCCN32)c1 (stereo not drawn)	RORgamma inh inconclusive
CC/C=C(\NC(C)=O)c1ccccc1	none (no result: RORgamma inh, VP16 counter)
COc1ccc2cc1Oc1cc3c(cc1OC)CC[N+](C)(C)C3Cc1ccc(cc1)Oc1c(OC)c(OC)cc3c1C(C2)[N+](C)(C)CC3 (stereo not drawn)	none (no result: p53 reactivation, CtBP-E1A blk, Six1-Eya2 inh)
C/C(=N/NC(N)=S)c1ccc(Br)s1	RORgamma inh 1.1µM, VP16 counter 5µM
Cl/C(=C\n1cncn1)c1ccc(Cl)cc1Cl	none (no result: p53 reactivation, CtBP-E1A blk, Six1-Eya2 inh)
CCCCNC(=O)Nc1nnc(-c2ccc(OCC)cc2)o1	RORgamma inh 7.1µM, VP16 counter 5.6µM
O=C(COc1ccc(C(=O)NCC2CCCO2)cc1)Nc1cccc(C(F)(F)F)c1 (stereo not drawn)	none (no result: RORgamma inh, VP16 counter)
CCOc1ccc(C(=O)NC(=S)Nc2ccccn2)cc1[N+](=O)[O-]	p53 reactivation inconclusive, RORgamma inh 0.71µM, VP16 counter inconclusive
Cc1cc(C(=O)N/N=C/c2ccc(O)c([N+](=O)[O-])c2)n[nH]1	none
O=C(c1cccc(F)c1)N1CCC2(CCCN(c3ccccc3)C2)CC1	none (no result: p53 reactivation, CtBP-E1A blk, Six1-Eya2 inh)
Cc1nc2ccccn2c1C(=O)OCC#N	none
CC(C)CNC(=S)NNC(=O)c1csc2ccccc12	none
Cc1cc(/C=N/NC(=O)C(=O)NCc2ccccn2)c(C)n1-c1cccc(Br)c1	none
Cn1cccc1C(=O)Nc1nc(-c2ccccn2)cs1	RORgamma inh 1.58µM, VP16 counter 3.98µM, CtBP-E1A blk -89.1, Six1-Eya2 inh -85.5
CCCC[C@@H]1CNC(=S)N1CCCC	RORgamma inh 2.82µM, VP16 counter 7.94µM
COc1ccc(CNC(=S)Nc2ccc(S(N)(=O)=O)cc2)cc1	none
Cc1cc(NC(=O)CSc2nnc(CNC(=O)c3ccc(C(C)(C)C)cc3)o2)no1	CtBP-E1A blk inconclusive, Six1-Eya2 inh -76
COc1ccccc1NC(=O)CSc1nnc(-c2ccc(C)cc2)o1	none
OC(c1nc2ccccc2[nH]1)C(O)c1nc2ccccc2[nH]1 (stereo not drawn)	none (no result: p53 reactivation)
c1c2c(cc3sc(N4CCCCC4)nc13)OCO2	p53 reactivation inconclusive, RORgamma inh 10µM, VP16 counter 11.2µM
C[C@@H](NC(=O)c1cc2c([nH]c3ccccc32)c(-c2ccccc2)n1)C(=O)O	none (no result: CtBP-E1A blk)
Cc1ccn2c(=O)nc(SCC(=O)NCCc3ccccc3)nc2c1	none (no result: RORgamma inh, VP16 counter)
COc1cc2c(cc1OC)-c1cc(NC3CCCCCCC3)nc(=O)n1CC2	CtBP-E1A blk -85, Six1-Eya2 inh -80
CN1CCN(c2ccc(-c3cccc(NC(=O)COc4ccccc4)c3)nn2)CC1	none (no result: RORgamma inh, VP16 counter)
C=CCn1c(-c2cccc(OCC)c2)n[nH]c1=S	RORgamma inh 5µM, VP16 counter 18µM
C=CCc1c(C)nc(C)nc1N/N=C/c1ccccc1	RORgamma inh 10µM, VP16 counter 1.6µM
Cc1cc(C(O)c2ncc(-c3ccc(Cl)cc3)[nH]2)ccc1F (stereo not drawn)	none (no result: p53 reactivation, RORgamma inh, VP16 counter)
CCCCCCCC/C=C\CCCCCCCC(=O)NCCc1ccc(O)c(O)c1	RORgamma inh inconclusive, VP16 counter 18µM!
Cn1ncc(Br)c1C(=O)NC(=S)N1CCN(c2ccccn2)CC1	RORgamma inh 6.3µM, VP16 counter 11µM
COC(=O)c1ccc(C(=O)N2CCCC(CNC(=O)c3ccccc3Cl)C2)cc1 (stereo not drawn)	none
O=C(/C=C\c1ccccc1OC(=O)c1ccccc1F)c1cc2ccccc2o1	p53 reactivation inconclusive, RORgamma inh inconclusive, VP16 counter 0.32µM
Cc1cc(C)cc(NC(=S)N2CCCC2)c1	RORgamma inh 13µM, VP16 counter inconclusive
CCOC(=O)c1c(-c2ccc(C)o2)csc1NC(=O)CSc1nnnn1-c1ccccc1	RORgamma inh 11µM, VP16 counter 7.9µM
